Bioassay records deposited in PubChem by National Center for Advancing Translational Sciences (NCATS).
Pf Dd2 inh: qHTS Primary assay for Inhibitors of Plasmodium falciparum Dd2 growth in vitro; P. falciparum Dd2 growth, SYBR Green, 72 h; Potency, µM (doses to about 28.9 µM), usual class: inhibitors; 120,000 compounds, 4.3% hits; active = well fitted inhibition curve with a large enough effect; also: nearly all actives have a fitted effect of over 65% in size
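Infected erythrocytes (Dd2, 0.3% parasitemia, 2.5% hematocrit final) are added to compound in RPMI-1640/Albumax II medium, grown 72 h at 37C in low oxygen, then lysed with saponin/Triton-X containing SYBR Green and read by fluorescence.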
Hits are given with their value. The sample as a whole holds a higher share of hits than the screen did.

Results for CN1CCCC(c2n[nH]c(=O)n2-c2ccc3c(c2)OCO3)C1 (stereo not drawn) ?
Pf Dd2 inh: inactive

Results for CCOc1ccc(NC(=O)Cn2nc3n(c2=O)CCCCC3)cc1 ?
Pf Dd2 inh: inactive

What do the screens show for `COc1ccc(C2Cn3nnc(-c4noc(C5CC5)n4)c3CO2)cc1` (stereo not drawn)?
Pf Dd2 inh: inactive

Results for O=C(c1ccccc1F)N1CCCC(c2nc(C3CCOCC3)no2)C1 (stereo not drawn) ?
Pf Dd2 inh: inactive

Results for Cc1cc(Cl)ccc1NC1CN(C(=O)OC(C)(C)C)C1 ?
Pf Dd2 inh: inactive

Results for FC(F)Oc1ccccc1CN1CCCC(Nc2ccccc2)C1 (stereo not drawn) ?
Pf Dd2 inh: inactive

Results for CNC(=O)c1cc(-c2ccc(OC)nc2)cc2c1OCCN2Cc1cccnc1 ?
Pf Dd2 inh: inactive

How did O=C(CCC(=O)N1CCn2nc(Cc3ccccc3)cc2C1)NC1CCCC1 do in these assays?
Pf Dd2 inh: inactive

How did CC(C)(Oc1ccc(Cl)cc1)C(=O)Nc1ccc(-c2nc3ncccc3o2)cc1 do in these assays?
Pf Dd2 inh: inactive

What do the screens show for `O=C(C1CCCC1)N1CCC(CCOc2ccc(F)cc2)C1` (stereo not drawn)?
Pf Dd2 inh: inactive

Results for CCc1nc2c(c(-c3ccc(OC)cc3)n1)CCN(C(=O)c1ccc(OC)cc1)CC2 ?
Pf Dd2 inh: inactive

Results for CC1(C)[C@H](Cc2cc(CCO)on2)C[C@@H]1NC1CCCCC1 ?
Pf Dd2 inh: inactive

How did CS(=O)(=O)c1ccc(CC(=O)N2CCCC(c3cccc(C(=O)O)c3)C2)cc1 (stereo not drawn) do in these assays?
Pf Dd2 inh: inactive

What do the screens show for `COc1ccc(C(=O)N2CCC3(CC2)NC(=O)N(Cc2ccccc2Cl)C3=O)cc1`?
Pf Dd2 inh: inactive

What do the screens show for `COc1ccc(C(=O)N2CCC3(CC2)NC(=O)N(c2ccccc2Cl)N3)cc1`?
Pf Dd2 inh: inactive

What do the screens show for `CC(C)(C)C1CCc2nc(NC(=O)Cc3ccccc3)sc2C1` (stereo not drawn)?
Pf Dd2 inh: 11µM

Results for O=C(c1ccc(Cl)cc1)N1CCC2(COc3ccncc3[S+](=O)([O-])N2)C1 (stereo not drawn) ?
Pf Dd2 inh: inactive

What do the screens show for `CNC(=O)N1C[C@@H](CN(C)C)[C@H](NC(=O)c2ccccc2OC(F)(F)F)C1`?
Pf Dd2 inh: inactive

How did Cc1ccc(S(=O)(=O)c2nnn3c2nc(N2CCC(C)CC2)c2cc(Cl)ccc23)cc1C do in these assays?
Pf Dd2 inh: 11.2µM

How did COc1cccc(N2C(=O)NC(=NC3CCCC3)C23CCCN(C(=O)c2ccccc2F)C3)c1 (stereo not drawn) do in these assays?
Pf Dd2 inh: inactive

How did COCc1cc(C[C@@H]2CC[C@H](O)[C@@H](CNC(=O)c3ccccc3)O2)no1 do in these assays?
Pf Dd2 inh: inactive

Results for Cc1cnc(C(=O)N[C@@H]2CCC[C@@H]2C(=O)NCCCN2CCOCC2)cn1 ?
Pf Dd2 inh: inactive

How did O=C([C@@H]1C[C@H](F)CN1S(=O)(=O)Cc1ccccc1)N1CCCCC1 do in these assays?
Pf Dd2 inh: inactive

What do the screens show for `CCCCCC(=O)N1CC[C@@H](CC(=O)NCc2ccc(F)cc2)[C@@H](CC)C1`?
Pf Dd2 inh: inactive

How did COc1ccc2c(c1)-c1nc(NC(=O)c3cc(OC)c(OC)c(OC)c3)sc1CC2 do in these assays?
Pf Dd2 inh: 5µM

How did O=C(C1CCCC1)N1CC2(CCCN(Cc3c[nH]c4ccccc34)C2)Cc2ccccc21 (stereo not drawn) do in these assays?
Pf Dd2 inh: 7.08µM

Results for CC1CCCN(Cc2c(O)ccc3c(=O)c(-c4ccccc4Cl)c(C(F)(F)F)oc23)C1 (stereo not drawn) ?
Pf Dd2 inh: 0.89µM

Results for CCOc1ccccc1NC(=O)C(=O)c1cc(C)n(-c2cccc(C)c2C)c1C ?
Pf Dd2 inh: 7.08µM

What do the screens show for `CC1(C(=O)Nc2ccc(F)c(F)c2)CCCCC(=O)N1` (stereo not drawn)?
Pf Dd2 inh: inactive

How did CN(Cc1nc2ccc(F)cc2[nH]1)C(=O)CCc1cc2n(n1)CCCNC2 do in these assays?
Pf Dd2 inh: inactive

What do the screens show for `COc1ccc2[nH]c3c(c2c1)CCNC31CCN(C(=O)CN2CCCC2=O)CC1`?
Pf Dd2 inh: inactive

How did O=C(Cn1nc(-c2cccs2)ccc1=O)NC1CCCc2c1[nH]c1ccccc21 (stereo not drawn) do in these assays?
Pf Dd2 inh: inactive

How did COc1ccc(C(=O)N2CC(Oc3ccccc3-c3nc(-c4ccccc4)no3)C2)cc1 do in these assays?
Pf Dd2 inh: 0.89µM

How did CCc1nc2c(c(-c3ccc(Cl)cc3)n1)CN([S+](=O)([O-])c1ccc(C)cc1)CC2 do in these assays?
Pf Dd2 inh: inactive

How did CC1=C[C@@H](CNCc2ccco2)[C@H](C(C)C)C[C@H]1Cc1nnc(C(C)(C)C)o1 do in these assays?
Pf Dd2 inh: 12.6µM

How did CC1=C[C@@H](CNC(=O)c2cnccn2)[C@H](C(C)C)C[C@H]1Cc1nc2ccccc2n1C do in these assays?
Pf Dd2 inh: 8.91µM
